Test results from PubChem BioAssay (EPA / NIEHS).
Several values for one entry are separate records, joined by “and”; a condition that tells them apart may be missing. Equal entries are not always repeated. Records with an inconclusive call do not appear. A structure can be active in one record and inactive in another. Activity calls are given as the source filed them. Rule for the calls: active = hit-call score of the fitted dose curve at least 0.9, where 1 is the maximum; inconclusive = response in the unintended direction; inactive = score below 0.9.

What follows are molecules tested against Cellular tumor antigen p53 (Homo sapiens) (UniProt P04637) (assay: TOX21_p53_BLA_p5_ratio: Tox21 HCT-116 p53 Agonism Beta-lactamase Assay, Ratio, Phase 5 (AID 2283599)).
Cellular tumor antigen p53 (Homo sapiens), sequence (P04637 whole entry, looked up, the tested form may be a part): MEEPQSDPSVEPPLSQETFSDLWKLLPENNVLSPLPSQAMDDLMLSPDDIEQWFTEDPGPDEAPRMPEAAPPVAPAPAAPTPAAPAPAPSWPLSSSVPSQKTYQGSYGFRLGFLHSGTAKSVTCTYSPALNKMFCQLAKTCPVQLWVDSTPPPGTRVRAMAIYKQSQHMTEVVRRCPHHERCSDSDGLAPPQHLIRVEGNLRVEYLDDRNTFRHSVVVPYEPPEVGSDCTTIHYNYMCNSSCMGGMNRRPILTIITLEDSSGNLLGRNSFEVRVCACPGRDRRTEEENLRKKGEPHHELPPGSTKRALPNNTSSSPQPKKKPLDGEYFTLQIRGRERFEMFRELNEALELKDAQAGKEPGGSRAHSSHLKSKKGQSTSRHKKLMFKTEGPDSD
Text: TOX21_p53_BLA_p5 is a cell-based, single-readout assay that uses HCT116, a human intestinal cell line, […] in a 1536-well plate.TOX21_p53_BLA_p5_ratio is an assay readout measuring reporter gene via receptor activity and designed using inducible reporter (beta lactamase induction) detected with GAL4 b-lactamase reporter gene. The signal is derived from the ratio of cleaved (ch2) to uncleaved (ch1) reporter gene substrate used as the measure of target activity.Data from the assay component TOX21_p53_BLA_p5_ratio was analyzed into 1 assay endpoint. This assay endpoint, TOX21_p53_BLA_p5_ratio, was analyzed in the positive analysis fitting direction relative to DMSO as the negative control and baseline of activity. Using a type of inducible reporter, gain-of-signal activity can be used to understand changes in the reporter gene as they relate to the gene TP53. Furthermore, this assay endpoint can be referred to as a primary readout, because this assay has produced multiple assay endpoints and this ratio serves a reporter gene function to understand target activity. To generalize the intended target to other relatable targets, this assay endpoint is annotated to the DNA binding intended target family, where the subfamily is tumor suppressor.
Thawing Method: Place 14 mL of pre-warmed thaw medium into a 15 mL of conical tub. Remove the vial of cells to be thawed from liquid nitrogen and thaw rapidly by placing at 37C in a water bath with gentle agitation for 1-2 minutes. Decontaminate the vial by wiping with 70% ethanol before opening in a biological safety cabinet. Transfer the vial contents drop-wise into 14 mL of thaw medium in a sterile 15-mL conical tub. Centrifuge cells at 900 rpm for 4 minutes and resuspend in thaw medium. Transfer contents to the T75 tissue culture flask containing Thaw Medium and place flask in a humidified 37C/5% CO2 incubator. Switch to growth medium at first passage.Propagation Method: Aspirate medium, rinse once in DPBS, add 0.25% Trypsin/EDTA and swirl to coat the cell evenly. Add an equal volume of Growth Medium to inactivate Trypsin after 2-3 minutes incubation at 37C. Centrifuge cells at 900 rpm for 4 minutes and resuspend in growth medium. Cell should be passage or fed at least twice a week.Assay Protocol: Harvest cells from culture in growth medium and resuspend in assay medium. 2.2 Dispense 4000 cells/5 uL/well into 1536-well black/clear bottom plates using a Multidrop dispenser. After the cells were incubated at 37C for 5 hours, 23 nL of compounds dissolved in DMSO were transferred to the assay plate by a PinTool resulting in a 217-fold dilution. Incubate the plates for 16 hours at 37C, 5% CO2. Add 1 uL of 6X LiveBLAzer FRET B/G (CCF4-AM) Substrate Mixture to each well using a BioRAPTR dispenser and incubate the plates at room temperature for 2 hours. Measure fluorescence intensity at 460 and 530 nm emission and 405 nm excitation by an Envision detector. Data is expressed as the ratio of 460nm/530nm emissions. Add 4 uL of Cell-titer Glo to each well using BioRAPTR and incubate the plates at room temperature for 2 hours. Measure fluorescence intensity by a VewLux plate reader.
For `CC(C)CCCC(C)CC=O` (stereo not given), the outcome was “inactive”.
In the case of `Cc1cccc(C(=O)O)c1`, the outcome is reported as “inactive”.
In the case of `O=S(=O)(O)CC(O)CCl` (stereo not given), the outcome is reported as “inactive”.
For `COC(=O)c1sccc1S(N)(=O)=O`, the outcome was “inactive”.
With `CNC(=S)N(C)C` the outcome was “inactive”.
With `CC(=O)OCC(C)OC(C)=O` (stereo not given) the outcome was “inactive”.
In the case of `O=C1CCCC(=O)O1`, the outcome is reported as “inactive”.
With `c1c[nH]cn1` the outcome was “inactive”.
In the case of `OCCN(CCO)c1ccccc1`, the outcome is reported as “inactive”.
In the case of `CCO[Si](C)(OCC)OCC`, the outcome is reported as “inactive”.
For `CN(C)c1ccc(N=Nc2ccccc2C(=O)O)cc1`, the outcome was “inactive”.
With `C=CC(=O)NC(C)(C)CS(=O)(=O)O` the outcome was “inactive”.
In the case of `CC1=Nc2ccc3ccccc3c2C1(C)C`, the outcome is reported as “inactive”.
With `O=C1CCCC1` the outcome was “inactive”.
For `CCN(CC#N)c1cccc(C)c1`, the outcome was “inactive”.
In the case of `O=C(Nc1cccc(C(F)(F)F)c1)c1cc(Br)cc(Br)c1O`, the AC50 is reported as 1.07 µM (active) and 7.71 µM (active).
For `COC(=O)C1=C(C)NC(C)=C(C(=O)OCC(C)C)C1c1ccccc1[N+](=O)[O-]` (stereo not given), the outcome was “inactive” and the AC50 was 20.6 µM (active).
In the case of `O=S(=O)(O)c1ccc2cc(O)c(S(=O)(=O)O)cc2c1`, the outcome is reported as “inactive”.
In the case of `Cc1cccc(OCCOc2cccc(C)c2)c1`, the outcome is reported as “inactive”.
`CCCCOCCOC(=O)COc1nc(Cl)c(Cl)cc1Cl` was tested, and the outcome was “inactive”.
`O=c1cc[nH]c(=S)[nH]1` was tested, and the outcome was “inactive”.
With `O=C(c1ccc(O)cc1)c1ccc(O)cc1O` the outcome was “inactive” and the AC50 was 86.2 µM (active).
`NC(=O)OCC(COC(N)=O)c1ccccc1` was tested, and the outcome was “inactive”.
`CN(C)CCCN(C)C` was tested, and the outcome was “inactive”.
In the case of `C[Si](C)(CCCN)O[Si](C)(C)CCCN`, the outcome is reported as “inactive”.
With `Nc1ccc(N)c(Cl)c1` the AC50 was 75.2 µM (active) and the outcome was “inactive”.
For `COc1ccc(C(Cl)=C(c2ccc(OC)cc2)c2ccc(OC)cc2)cc1`, the outcome was “inactive”.
`COc1ccc([C@@H]2CC(=O)c3c(O)cc(O[C@@H]4O[C@H](CO[C@@H]5O[C@@H](C)[C@H](O)[C@@H](O)[C@H]5O)[C@@H](O)[C@H](O)[C@H]4O)cc3O2)cc1OC` was tested, and the outcome was “inactive”.
`COc1cc(NC(=O)CC(C)=O)c(OC)cc1Cl` was tested, and the outcome was “inactive”.
With `NC(CO)(CO)CO` the outcome was “inactive”.
With `Cc1c(C)c([N+](=O)[O-])c(C(C)(C)C)c([N+](=O)[O-])c1C` the outcome was “inactive”.
In the case of `CCN(Cc1cccc(S(=O)(=O)O)c1)c1ccc(C(=C2C=CC(=[N+](CC)Cc3cccc(S(=O)(=O)[O-])c3)C=C2)c2ccccc2)cc1`, the outcome is reported as “inactive”.
With `CCCCCCOc1cc(C)c(O)c(C)c1C` the outcome was “inactive”.
In the case of `COC(=O)c1c(C)cc(O)c(C)c1O`, the outcome is reported as “inactive”.
With `O=S(=O)(O)c1ccccc1C=Cc1ccc(-c2ccc(C=Cc3ccccc3S(=O)(=O)O)cc2)cc1` the AC50 was 11.4 µM (active).
`Cn1c([N+](=O)[O-])cnc1COC(N)=O` was tested, and the outcome was “inactive”.
`O=P(O)(O)Oc1ccccc1` was tested, and the outcome was “inactive”.
